± gives the standard deviation.
Columns and labels:
Details in all cases: modulator concentration 10 µM
[1] = system: RAW-Dual (murine macrophage reporter line); experiment: NF-kB reporter (SEAP) activity fold change vs agonist alone; higher = enhanced NF-kB activity
Method in brief: (§1)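 Compound reached 10 μM final in each well by pin transfer, onto RAW-Dual murine macrophage reporter cells seeded at 50 000 per well in 384-well plates. After 1 hour at 37 °C, the cells were stimulated overnight with a PRR agonist. SEAP in the supernatant was read with QUANTI-Blue at 620 nm absorbance for NF-κB, and Lucia luciferase was read with QUANTI-Luc luminescence for IRF. Each signal was turned into fold change against the mean agonist-only control on the same plate, and two replicate plates were averaged with propagated errors.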

[2] = system: RAW-Dual (murine macrophage reporter line); experiment: IRF reporter (Lucia luciferase) activity fold change vs agonist alone; higher = enhanced IRF activity
Method in brief: as §1

[3] = system: RAW-Dual (murine macrophage reporter line); experiment: viability score (confluency relative to resting cells, overnight) (fraction); higher = more viable, active = viable (0.7 or more)
Method in brief: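 In 384-well plates, RAW-Dual macrophages received compound at a final 10 μM overnight. Two confluency masks were then made with IncuCyte software from IncuCyte images of all imaged wells. The viability score is defined as confluency relative to resting cells. Passing the cutoff required both masks to lie above 70% of resting cells.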

[4] = agonist: CpG ODN 1826 0.5 ug/mL

Row | SMILES | NF-kB reporter [1, 4] | NF-kB reporter ([1]; agonist: LPS 0.1 ug/mL) | NF-kB reporter ([1]; agonist: MPLA […]) | IRF reporter ([2]; agonist: 3'3'-cGAMP 10 ug/mL) | IRF reporter ([2]; agonist: LPS 0.1 ug/mL) | IRF reporter ([2]; agonist: MPLA […]) | viability score [3]
1 | CC(=O)Nc1nnc(CCS(=O)(=O)c2ccc(Br)cc2)s1 | 0.951 ± 0.054 | 1.05 ± 0.064 | 0.93 ± 0.079 | 0.908 ± 0.032 | 1.46 ± 0.094 | 1.16 ± 0.12 | 1.01 (active)
2 | O=C(NC1CCN(c2ccc(C(F)(F)F)cn2)C1)c1nc2ccccc2s1 (stereo not drawn) | 1.09 ± 0.056 | 1.05 ± 0.088 | 0.909 ± 0.081 | 0.953 ± 0.049 | 1.27 ± 0.076 | 1.11 ± 0.28 | 0.983 (active)
3 | COc1ccc(CN(CCN(C)C)c2ccccn2)cc1 [Prestw-289] | 0.902 ± 0.068 | 1.08 ± 0.11 | 1.01 ± 0.026 | 0.976 ± 0.11 | 0.912 ± 0.1 | 0.848 ± 0.066 | 0.993 (active)
4 | O=C(Nc1ccc(F)cc1)c1ccccc1Br | 1.06 ± 0.092 | 1.06 ± 0.069 | 1 ± 0.065 | 0.73 ± 0.055 | 1.06 ± 0.065 | 1.04 ± 0.22 | 0.979 (active)
5 | NC(=O)c1ncn(C2OC(CO)C(O)C2O)c1O (stereo not drawn) | 0.931 ± 0.076 | 0.895 ± 0.088 | 0.917 ± 0.1 | 1.04 ± 0.037 | 1.32 ± 0.16 | 1.46 ± 0.2 | 1.01 (active)
6 | CCOC(=O)C(Oc1ccc2c(c1)oc(=O)c1cc(OC)ccc12)c1ccccc1 (stereo not drawn) | 1.04 ± 0.062 | 0.998 ± 0.13 | 0.929 ± 0.025 | 0.977 ± 0.04 | 1.02 ± 0.089 | 1.11 ± 0.21 | 1 (active)
7 | COc1ccccc1N1CCN(CC(O)COc2cccc3ccccc23)CC1 (stereo not drawn) | 0.878 ± 0.22 | 1.21 ± 0.2 | 0.711 ± 0.04 | 0.719 ± 0.026 | 1.6 ± 0.14 | 1.35 ± 0.13 | 0.967 (active)
8 | CC(CS)C(=O)N1CCCC1C(=O)O (stereo not drawn) | 0.96 ± 0.096 | 0.932 ± 0.068 | 0.977 ± 0.18 | 0.973 ± 0.03 | 1.22 ± 0.12 | 1.33 ± 0.18 | 1.02 (active)
9 | O=C1CCCN1c1ccc(Cn2cc(-c3nc(-c4ccc(F)cc4)no3)ccc2=O)cc1 | 0.981 ± 0.15 | 1.06 ± 0.086 | 1.01 ± 0.086 | 1.02 ± 0.053 | 1.04 ± 0.066 | 1.16 ± 0.15 | 1.01 (active)
10 | CCc1ccc(NC(=O)CSc2nc3c([nH]c4ccccc43)c(=O)n2C)cc1 | 0.809 ± 0.053 | 0.745 ± 0.06 | 0.776 ± 0.061 | 1 ± 0.08 | 1.13 ± 0.14 | 1.07 ± 0.18 | 0.483 (inactive)
11 | O=C(CSC1CC(=O)N(c2ccc(C(=O)O)cc2)C1=O)Nc1ccc(F)cc1 (stereo not drawn) | 0.998 ± 0.081 | 0.967 ± 0.14 | 1.52 ± 0.53 | 0.578 ± 0.021 | 1.25 ± 0.15 | 1.38 ± 0.22 | 1.01 (active)
12 | O=C(CN(CCc1ccccc1)S(=O)(=O)c1ccc(Cl)cc1)NCc1ccncc1 | 1.03 ± 0.19 | 0.976 ± 0.076 | 0.941 ± 0.12 | 0.954 ± 0.025 | 1.17 ± 0.11 | 1.16 ± 0.26 | 1.01 (active)
13 | Cc1ccc(C)n1-c1ccc(C(=O)OCC(=O)c2ccc([N+](=O)[O-])cc2)cc1 | 0.888 ± 0.071 | 0.845 ± 0.054 | 1.31 ± 0.42 | 0.666 ± 0.044 | 1.1 ± 0.064 | 1.01 ± 0.14 | 0.976 (active)
14 | CCOC(=O)C(CC)Oc1ccc2c(C)c(CC)c(=O)oc2c1 (stereo not drawn) | 0.955 ± 0.063 | 0.875 ± 0.071 | 0.976 ± 0.035 | 0.832 ± 0.03 | 0.852 ± 0.13 | 0.848 ± 0.27 | 0.986 (active)
15 | Cc1cccc2sc(NNC(=O)c3ccc(S(=O)(=O)N4CCc5ccccc5C4)cc3)nc12 | 0.923 ± 0.093 | 0.973 ± 0.063 | 0.93 ± 0.079 | 0.929 ± 0.067 | 1.2 ± 0.2 | 0.93 ± 0.11 | 0.995 (active)
16 | Brc1ccc2[nH]cc(-c3nnc4ccc5ccccc5n34)c2c1 | 0.644 ± 0.051 | 0.877 ± 0.042 | 1.7 ± 0.35 | 0.971 ± 0.051 | 1.4 ± 0.1 | 2.08 ± 0.22 | 0.973 (active)
17 | COc1ccc(CNC2CCCc3ccccc32)c(OC)c1C (stereo not drawn) | 0.166 ± 0.016 | 0.504 ± 0.058 | 1.09 ± 0.1 | 1.24 ± 0.04 | 1.21 ± 0.14 | 1.42 ± 0.29 | 0.192 (inactive)
18 | NN=C1CCCc2c1[nH]c1ccc(Cl)cc21 | 1.07 ± 0.11 | 1.04 ± 0.081 | 1.05 ± 0.056 | 0.505 ± 0.13 | 0.95 ± 0.076 | 0.873 ± 0.12 | 0.99 (active)
19 | CCc1c(C)[nH]c2c1C(=O)C(CN1CCOCC1)CC2 (stereo not drawn) [Prestw-1035] | 1.2 ± 0.1 | 0.92 ± 0.07 | 0.934 ± 0.027 | 1.03 ± 0.04 | 0.925 ± 0.049 | 0.959 ± 0.11 | 1 (active)
20 | CN(C)C(=O)COC(=O)Cc1ccc(OC(=O)c2ccc(NC(=N)N)cc2)cc1.CS(=O)(=O)O | 1.04 ± 0.045 | 0.913 ± 0.083 | 1.01 ± 0.079 | 1.07 ± 0.049 | 1.21 ± 0.22 | 1.25 ± 0.4 | 0.829 (active)
21 | COc1ccc(C=NNC(=O)C2COc3cc4ccccc4cc3O2)c(O)c1 (stereo not drawn) | 0.993 ± 0.094 | 0.966 ± 0.054 | 0.98 ± 0.079 | 0.956 ± 0.031 | 1.31 ± 0.18 | 1.1 ± 0.15 | 1.01 (active)
22 | Cc1ccc(-c2cc(NC(=O)c3ccc([N+](=O)[O-])cc3)[nH]n2)cc1 | 1.43 ± 0.11 | 1.04 ± 0.059 | 1 ± 0.061 | 0.869 ± 0.066 | 1.78 ± 0.3 | 1.82 ± 0.13 | 0.971 (active)
23 | CCOc1ccc(C=c2sc3nc4ccccc4n3c2=O)cc1Cl | 1.07 ± 0.064 | 1.02 ± 0.095 | 0.979 ± 0.031 | 1.01 ± 0.036 | 1.06 ± 0.051 | 0.974 ± 0.094 | 0.998 (active)
24 | COC(=O)C1=C(C)NC(=Cc2c(F)cccc2Cl)C1=O | 0.944 ± 0.17 | 0.966 ± 0.077 | 0.963 ± 0.11 | 0.876 ± 0.023 | 1.23 ± 0.19 | 1.13 ± 0.16 | 0.985 (active)
